Over roughly 81,000 sequences, “one-hybrid fitness for binding NBS DNA” has its median near -0.1; the highest 2% begin near 0.36. The sample as a whole holds a higher share of the highest values than the screen did.
B1: Caulobacter ParB omega fusion; a variant is named by its letters at X, in order, B8GW30 (parent)
chain: MESVVVGEPGMSEGRRGLGRGLSALLGEVDAAPAQAPGEQLGGSREAPIEILQRNPDQPRRTFREEDLEDLSNSIREKGVLQPILVRPSPDTAGEYQIVAGERAWRAAQRAGLKTVPIMVRELDDLAVLEIGIIENVQRADLNVLEEALSYKVLMEKFERTQENIAQTIGKSXSHVANXMRLLXLPDEVQSYLVSGELTAXHARAIAAAADPVALAKQIIEGGLSVRETEALARKAPNLSAGKSKGGRPPRVKDTDTQALESDLSSVLGLDVSIDHRGSTGTLTITYATLEQLDDLCNRLTRGI

Variants of: B1
Assay: one-hybrid fitness for binding NBS DNA (the Noc-binding site; scaled: cognate 1, non-cognate 0); higher = stronger binding
Conditions: with NBS DNA site
Summary of the method: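 Selection: bacterial one-hybrid in E. coli USO, HIS3 reporter with the site 19 bp from the promoter, 48 hours at 37°C on M9-minus-histidine plus 0.1 mM IPTG and 5 mM 3-AT. Libraries were Caulobacter ParB with four randomised specificity codons, sequenced on Illumina before and after selection. Fitness is the rescaled log change in variant-to-wild-type read ratio, anchored to the cognate and non-cognate sites.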

one-hybrid fitness for binding NBS DNA, 0.655:
RRRV

one-hybrid fitness for binding NBS DNA, 0.664:
RSRR

one-hybrid fitness for binding NBS DNA, 0.228:
REKR

one-hybrid fitness for binding NBS DNA, 0.527:
QCRQ
RCSR

one-hybrid fitness for binding NBS DNA, 0.77:
RCRR

one-hybrid fitness for binding NBS DNA, 0.294:
QRHD

one-hybrid fitness for binding NBS DNA, 0.358:
QRHI

one-hybrid fitness for binding NBS DNA, 0.616:
QKGR

one-hybrid fitness for binding NBS DNA, 0.499:
QYSR

one-hybrid fitness for binding NBS DNA, 0.257:
RCRV
QCYH

one-hybrid fitness for binding NBS DNA, 0.377:
QYGS

one-hybrid fitness for binding NBS DNA, 0.229:
RRVV

one-hybrid fitness for binding NBS DNA, 0.384:
KRNA

one-hybrid fitness for binding NBS DNA, 0.248:
QSQA
RFSR
QYRF

one-hybrid fitness for binding NBS DNA, 0.313:
KRYA

one-hybrid fitness for binding NBS DNA, 0.381:
RSYR

one-hybrid fitness for binding NBS DNA, 0.456:
RRNV

one-hybrid fitness for binding NBS DNA, 0.272:
QYDT

one-hybrid fitness for binding NBS DNA, 0.27:
QYPR

one-hybrid fitness for binding NBS DNA, 0.238:
QCHC

one-hybrid fitness for binding NBS DNA, 0.581:
QTRQ

one-hybrid fitness for binding NBS DNA, 0.254:
RRYV

one-hybrid fitness for binding NBS DNA, 0.242:
QMSQ
QSRP

one-hybrid fitness for binding NBS DNA, 0.718:
QRHS

one-hybrid fitness for binding NBS DNA, 0.206:
QKHY

one-hybrid fitness for binding NBS DNA, 0.277:
KRFA

one-hybrid fitness for binding NBS DNA, 0.223:
RRDV

one-hybrid fitness for binding NBS DNA, 0.518:
RCYR

one-hybrid fitness for binding NBS DNA, 0.245:
QKNQ

one-hybrid fitness for binding NBS DNA, 0.496:
QRRQ

one-hybrid fitness for binding NBS DNA, 0.979:
QYRR

one-hybrid fitness for binding NBS DNA, 0.599:
QYNR

one-hybrid fitness for binding NBS DNA, 0.372:
QCQA

one-hybrid fitness for binding NBS DNA, 0.252:
QAQA

one-hybrid fitness for binding NBS DNA, 0.61:
QRHH

one-hybrid fitness for binding NBS DNA, 0.23:
RCKV

one-hybrid fitness for binding NBS DNA, 0.256:
QYLS

one-hybrid fitness for binding NBS DNA, 0.246:
QYNH

one-hybrid fitness for binding NBS DNA, 0.414:
QYWR

one-hybrid fitness for binding NBS DNA, 0.204:
QYWS

one-hybrid fitness for binding NBS DNA, 0.929:
RRKR

one-hybrid fitness for binding NBS DNA, 0.413:
QSRQ

one-hybrid fitness for binding NBS DNA, 0.462:
QYCR

one-hybrid fitness for binding NBS DNA, 0.693:
QCRH

one-hybrid fitness for binding NBS DNA, 0.382:
QQKW

one-hybrid fitness for binding NBS DNA, 0.993:
QKRR

one-hybrid fitness for binding NBS DNA, 0.482:
QYMR

one-hybrid fitness for binding NBS DNA, 0.415:
QKRQ

one-hybrid fitness for binding NBS DNA, 0.661:
QKHR

one-hybrid fitness for binding NBS DNA, 0.207:
RSIR

one-hybrid fitness for binding NBS DNA, 0.33:
QHRQ

one-hybrid fitness for binding NBS DNA, 0.417:
QYHS

one-hybrid fitness for binding NBS DNA, 0.333:
QCHH

one-hybrid fitness for binding NBS DNA, 0.275:
ERKR

one-hybrid fitness for binding NBS DNA, 0.553:
QYGR

one-hybrid fitness for binding NBS DNA, 0.535:
QSRH

one-hybrid fitness for binding NBS DNA, 0.505:
QKYR

one-hybrid fitness for binding NBS DNA, 0.552:
KRKA

one-hybrid fitness for binding NBS DNA, 0.486:
RFRR

one-hybrid fitness for binding NBS DNA, 0.431:
QRHQ

one-hybrid fitness for binding NBS DNA, 0.363:
QKER

one-hybrid fitness for binding NBS DNA, 0.611:
QRQA

one-hybrid fitness for binding NBS DNA, 0.403:
QRHG

one-hybrid fitness for binding NBS DNA, 0.269:
QCHQ

one-hybrid fitness for binding NBS DNA, ≤ 0.2:
SHRM
SFTP
GMTV
AWKC
HLVG
QNYP
MSYR
KGQY
LHCR
RKVV
RPMF
YCQV
FVKY
QCHM
QSHM
QSHC
QCHG
QSHQ
QPHG
TMAD
KMQL
QPHH
ATVR
ASPP
AERS
AVLE
HTYV
WTPE
PKNM
VQKH
SIHM
DQIS
AINC
PFAM
NEMS
SEDT
RTFF
RCNV
RCEV
RNYV
AVRK
KHMG
LTMT
MTLT
VSMY
WPTG
TWNS
VPYS
QQFW
QQYW
QQVW
QQDW
PDLF
GASG
IEFV
HVSS
QSYQ
QTYQ
QTCQ
QSDQ
QPRQ
QRIQ
AGTH
MNRA
FAPL
KVYR
IVTS
MDCS
CHRG
PCMS
KLNI
PANI
HTQS
DLLT
QKSQ
QMLQ
WNMG
PCVV
QGRA
TPPQ
QTFM
QTFC
QTAF
QTAG
MPRS
QVPV
YMPV
QPQA
RSSN
RSSH
RPSR
CVPS
VSVV
PVFF
GQRG
KRVA
KRDA
KCKA
KCNA
QDQP
VKIM
TAPS
DPGG
TPCF
YQMR
QPRH
QSYH
HHWC
RPYR
RDRR
RSPR
RFYR
RFDR
RPRR
RPCV
MHMS
FEYF
SDMT
MIYS
TKTV
PMHR
LLCI
RSRP
QQPL
PLCI
GLAR
HQST
TWRR
QYNP
QYGK
QYLP
QYGC
NGTR
DDKT
MCAC
HSLM
FAHM
KQAV
DLQG
QYGM
QYCN
QYHN
QYGG
QYHP
WNEY
VWCR
ATSP
GRTC
VDLS
QYSN
QYGN
QYGD
QYSD
QYNN
KTNH
HNTA
HIMR
YTFW
SKSC
VRCG
PIKT
QYQC
QYMF
QYHG
QYQK
QYHD
QYMD
QYWH
NPVN
YEWR
QQIF
YGVH
SDSA
TTTF
EAYV
QLSK
GGTS
IDHN
HIKY
SKIG
APVA
QMVN
DMKT
NMKT
EKHS
VRAW
HGTC
VCQG
HNDV
TFTP
WASL
AFSH
QKYP
QKHN
QKGN
QKGP
DKRR
PTNP
HCFY
IFEL
SQFR
SQRR
VILC
QAWG
NLDR

one-hybrid fitness for binding NBS DNA, 0.31:
QYER

one-hybrid fitness for binding NBS DNA, 0.346:
QYIR

one-hybrid fitness for binding NBS DNA, 0.255:
RCDR

one-hybrid fitness for binding NBS DNA, 0.438:
QRHM

one-hybrid fitness for binding NBS DNA, 0.437:
QRHC
QRHN
QMRQ
RSSR
QYNS

one-hybrid fitness for binding NBS DNA, 0.515:
QTFT

one-hybrid fitness for binding NBS DNA, 0.436:
QYLR

one-hybrid fitness for binding NBS DNA, 0.203:
QYDS

one-hybrid fitness for binding NBS DNA, 0.541:
QYHR

one-hybrid fitness for binding NBS DNA, 0.305:
QYDR

one-hybrid fitness for binding NBS DNA, 0.466:
QYYR

one-hybrid fitness for binding NBS DNA, 0.303:
QRHP

one-hybrid fitness for binding NBS DNA, 0.75:
QMKT

one-hybrid fitness for binding NBS DNA, 0.235:
NKRR

one-hybrid fitness for binding NBS DNA, 0.421:
QYGT

one-hybrid fitness for binding NBS DNA, 0.315:
QHQA

one-hybrid fitness for binding NBS DNA, 0.301:
QYCS

one-hybrid fitness for binding NBS DNA, 0.595:
QTAT

one-hybrid fitness for binding NBS DNA, 0.699:
RRVR

one-hybrid fitness for binding NBS DNA, 0.493:
QYQR

one-hybrid fitness for binding NBS DNA, 0.347:
QRHF

one-hybrid fitness for binding NBS DNA, 0.524:
KRRA

one-hybrid fitness for binding NBS DNA, 0.694:
RRKV

one-hybrid fitness for binding NBS DNA, 0.373:
QQRW
QMVT

one-hybrid fitness for binding NBS DNA, 0.488:
QYNT

one-hybrid fitness for binding NBS DNA, 0.35:
QRYQ

one-hybrid fitness for binding NBS DNA, 0.385:
RNEV
